{"source": "PubChem BioAssay (Tox21)", "note": "Inconclusive results are not listed. Where a call stands in place of a potency, no number is given. Activity calls are given as the source filed them. Calls follow the shape of the dose curve; as a rule, active = well fitted activation curve with a large enough effect in the repeat runs; inconclusive = weak or mixed curves; inactive = flat fitted curve, though single readings scatter.", "data": [{"test": "A CellTox Green Cytotoxicity Assay to monitor cytotoxicity in HEK293 cells - 16 hour (AID 1224888); also: nearly all actives have a fitted effect of over 35% in size", "settings": "CellTox Green fluorescence; series mostly up to 76.8 µM", "source_text": "National Center for Advancing Translational Sciences [NCATS]\nNIH Chemical Genomics Center [NCGC]\nU.S. Environmental Protection Agency [EPA]\nNational Institutes of Environmental Health Sciences [NIEHS]\nNational Toxicology Program [NTP]\nCell-based models are critical for drug discovery. Determining the natural cytotoxic effects resulting from test compounds is an essential research activity. A CellTox Green Cytotoxicity Assay to monitor cytotoxicity in real time of continues cell culture during 40 hours of the compound treatment was used to screen Tox21 10K library compounds in Hek293 cells. CellTox Green Cytotoxicity Assay is a nonlytic, homogeneous, biofluorescent method to measure cytotoxicity in cell culture after experimental manipulation. The assay system uses a proprietary asymmetric cyanine dye that is excluded from viable cells but preferentially stains the dead cell's DNA. […] Viable cells produce no appreciable increases in fluorescence. Therefore, the fluorescence signal produced by the binding interaction with dead cell DNA is proportional to cytotoxicity.\nThe mixture of Hek293 cell suspension and reagents were dispensed at 600cells/6 ul/well in 1536-well tissue culture treated black solid bottom plates using a Multidrop dispenser. After the assay plates were incubated at a 37 C/5% CO2 incubator for 5 hours, 23 nL of compounds dissolved in DMSO, positive and negative controls was transferred to the assay plate by a pintool work station. The plates were incubated at 37 C for 40 hours. The fluorescence intensity were measured at 0h, 8h, 16h, 24h, 32h and 40h time points using ViewLux plate reader during compound treatment.", "values": [{"smiles": "O=C(O[C@@H](C(=O)O)[C@@H](OC(=O)c1ccccc1)C(=O)O)c1ccccc1", "Potency": "inactive"}, {"smiles": "CCOC(=O)c1ccccc1O", "Potency": "inactive"}, {"smiles": "CCN(CC)CC1CCCCN1CC(=O)N1c2ccccc2C(=O)Nc2cccnc21", "note": "(stereo not given)", "Potency": "inactive"}, {"smiles": "O=C1CCN(c2ccccc2)N1", "Potency": "inactive"}, {"smiles": "CC(C)(C)C1CCCCC1=O", "note": "(stereo not given)", "Potency": "inactive"}, {"smiles": "N#CSCC(=O)O", "Potency": "inactive"}, {"smiles": "CC1=C(O)C(=O)OC1C", "note": "(stereo not given)", "Potency": "inactive"}, {"smiles": "Cc1onc(-c2ccccc2)c1C(=O)Cl", "Potency": "inactive"}, {"smiles": "CCCCNCCCC", "Potency": "inactive"}, {"smiles": "O=C(C(Cl)Cl)N1CCOC12CCCCC2", "Potency": "inactive"}, {"smiles": "C1CCOC1", "Potency": "inactive"}, {"smiles": "CO[C@@]1(NC(=O)CSCC#N)C(=O)N2C(C(=O)O)=C(CSc3nnnn3C)CS[C@@H]21", "Potency": "inactive"}, {"smiles": "CC1(C)C(=O)N(Cl)C(=O)N1Br", "Potency": "inactive"}, {"smiles": "O=C(CC(=O)C(F)(F)F)c1ccccc1", "Potency": "inactive"}, {"smiles": "CCCCC1CCC(=O)O1", "note": "(stereo not given)", "Potency": "inactive"}, {"smiles": "CCCCCOc1ccc(C2SC(=O)NC2=O)cc1OCC", "note": "(stereo not given)", "Potency": "inactive"}, {"smiles": "COc1cc(N)c(Cl)cc1C(=O)NC1CCN(Cc2ccccc2)CC1", "Potency": "inactive"}, {"smiles": "O=Cc1ccc(F)c(Br)c1", "Potency": "inactive"}, {"smiles": "CC(C)c1ccccc1", "Potency": "inactive"}, {"smiles": "O=c1[nH]cnc2c1ncn2[C@@H]1O[C@H](CO)[C@@H](O)[C@H]1O", "Potency": "inactive"}, {"smiles": "CC(C)=CCC[C@](C)(O)[C@@H]1CC=C(C)CC1", "Potency": "inactive"}, {"smiles": "Oc1ccccc1C=NCc1ccccc1", "Potency": "inactive"}, {"smiles": "Cc1c[nH]c(=S)[nH]c1=O", "Potency": "inactive"}, {"smiles": "C[C@]12C(=O)OC(=O)[C@H]1[C@H]1C=C[C@@H]2C1", "Potency": "inactive"}, {"smiles": "CC/C=C\\CCOC(=O)C(C)C", "Potency": "inactive"}, {"smiles": "CC(C)=CCCC(C)CCOC=O", "note": "(stereo not given)", "Potency": "inactive"}, {"smiles": "CCCCc1ccc2nc(NC(=O)OC)[nH]c2c1", "Potency": "inactive"}, {"smiles": "CCNCCO", "Potency": "inactive"}, {"smiles": "CC(C)Nc1nc(N)nc(Cl)n1", "Potency": "inactive"}, {"smiles": "CCCCCCCOC(=O)CCC", "Potency": "inactive"}, {"smiles": "Cc1nc(-c2ccccn2)ncc1C(=O)Nn1cc(C)c2cc(F)ccc21", "Potency": "inactive"}, {"smiles": "CCN(CCCc1ccccc1)CCCc1ccccc1", "Potency": "inactive"}, {"smiles": "CCOc1ccc2nc(N)sc2c1", "Potency": "inactive"}, {"smiles": "Cc1c(C(=O)NCCO)[n+](=O)c2ccccc2n1[O-]", "Potency": "inactive"}, {"smiles": "CCOc1ccc(NS(=O)(=O)c2ccc(N)cc2)nn1", "Potency": "inactive"}, {"smiles": "Cc1c(N)cccc1N", "Potency": "inactive"}, {"smiles": "CC(=O)Nc1ccc(C)c(Cl)c1", "Potency": "inactive"}, {"smiles": "Cn1cnc2c(F)c(Nc3ccc(Br)cc3Cl)c(C(=O)NOCCO)cc21", "Potency": "inactive"}, {"smiles": "CN1CCN(c2c(F)cc3c(=O)c(C(=O)O)cn4c3c2SCC4)CC1", "Potency": "inactive"}, {"smiles": "CS(=O)(=O)c1ccc([C@@H](O)[C@@H](CF)NC(=O)C(Cl)Cl)cc1", "Potency": "inactive"}]}]}
